Assay results reported in PubChem BioAssay.
Values joined by “and” are separate entries in the source; they are usually repeats but may differ in a detail not shown here. Equal entries are not always repeated. Records with an inconclusive call do not appear. Active and inactive are the calls of the source.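 The calls were made as follows, unless noted: active = normalized viability below 100% at a tested concentration; inactive = the rest.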

How the values were obtained:
[1] = growth inhibition of DIPG glioma cells, dose response, cell-based, SU-DIPG-XVII, MIPE5.0, CellTiter-Glo, qHTS (AID 1347060; cut-off not given, nearly all actives have AC50 up to about 26 µM;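 as to AC50: cells exposed to compound for 48 hours before viability readout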); details: SU-DIPG-XVII viability, CellTiter-Glo ATP luminescence
[2] = growth inhibition of DIPG glioma cells, dose response, cell-based, JHH-DIPG-1, MIPE4.0, CellTiter-Glo, qHTS (AID 1347062; cut-off not given, nearly all actives have AC50 up to about 27 µM;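 as to AC50: cells exposed to compound for two days before readout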); details: JHH-DIPG-1 viability, CellTiter-Glo ATP luminescence
[3] = growth inhibition of DIPG glioma cells, dose response, cell-based, SU-DIPG-IV, MIPE4.0, CellTiter-Glo, qHTS (AID 1347063; cut-off not given, nearly all actives have AC50 up to about 30 µM;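 also: compound exposure lasted 48 hours before the viability readout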); details: SU-DIPG-IV viability, CellTiter-Glo ATP luminescence
[4] = growth inhibition of DIPG glioma cells, dose response, cell-based, SU-DIPG-XIII, MIPE5.0, CellTiter-Glo, qHTS (AID 1347064; cut-off not given, nearly all actives have AC50 up to about 23 µM;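 as to AC50: cells exposed to compound for 48 hours before the viability read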); details: SU-DIPG-XIII viability, CellTiter-Glo ATP luminescence
[5] = viability loss in pontine glioma line – cell-based, SU-DIPG-XXV, MIPE5.0, CellTiter-Glo, qHTS, dose response (AID 1347065; cut-off not given, nearly all actives have AC50 up to about 26 µM;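 also: cells exposed to compound for 48 hours before ATP readout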); details: CellTiter-Glo ATP luminescence
[6] = JHH-DIPG-1 glioma cell viability, MIPE5.0 library, CellTiter-Glo luminescence, qHTS (AID 1347067; cut-off not given, nearly all actives have AC50 up to about 26 µM;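 also: cells exposed to compound for 48 hours before readout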); details: JHH-DIPG-1 glioma viability, CellTiter-Glo ATP luminescence
[7] = SU-DIPG-XXV glioma cell viability, MIPE5.0 library, qHTS (AID 1347068; cut-off not given, nearly all actives have IC50 up to about 30 µM;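 as to IC50: cells exposed to compound for 48 hours before viability readout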)
[8] = sensitizers of A549 cells to miR-34 induction, primary screen, imaging, A549 dox-inducible miR-34, nuclei and caspase counts (AID 1347080;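 active = compounds whose cell count with miR-34 switched on is under 0.7 times the count with it off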); details: A549 miR-34 inducible, Hoechst nuclei count, 48 h
[9] = modifiers of HSF1 nuclear foci, imaging, Selleck Cancer Library (AID 1347162; in the data active = plate-normalised HSF1 focus index below about 0.46); details: human cells, at 10 µM; SSMD: measured here: HSF1 foci SSMD mean; cell count: measured here: cell number; plate-normalised HSF1 focus index: stronger effect = lower value
[10] = survival rescue of mitochondrial mutant cells in low glucose, primary screen, MELAS cybrids, Rieske KO mouse fibroblasts, CellTiter-Glo (AID 1508586;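 active = mean z-score across replicates of 1.96 or higher in either the MELAS or the Rieske mutant cell line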;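 also: z relative to plate mean and SD of compound and empty wells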)
[11] = ovarian cancer cell viability with rucaparib, profiling panel, oncology-focused library, rucaparib conditional (AID 1508598); details: patient-derived ovarian cancer cells, CellTiter-Glo viability, 144 h, stronger effect = lower value

## CCN1CCN(c2ccc(Nc3cc(N(C)C(=O)Nc4c(Cl)c(OC)cc(OC)c4Cl)ncn3)cc2)CC1
[1]
  AC50: 235 nM (active)
[2]
  AC50: 23.5 µM (active)
[3]
  AC50: 33.2 µM (active)
[4]
  AC50: 332 nM (active)
[5]
  AC50: 209 nM (active)
[6]
  AC50: 8.33 µM (active)

## Cc1cc(OCCCS(C)(=O)=O)cc(C)c1-c1cccc(COc2ccc3c(c2)OC[C@H]3CC(=O)O)c1
[1]
  outcome: inactive
[2]
  outcome: inactive
[3]
  outcome: inactive
[4]
  outcome: inactive
[5]
  outcome: inactive
[6]
  outcome: inactive
[7]
  outcome: inactive

## CN1CC[C@@H](c2c(O)cc(O)c3c(=O)cc(-c4ccccc4Cl)oc23)[C@@H](O)C1
[1]
  AC50: 468 nM (active)
[2]
  AC50: 0.105 µM (active)
[3]
  AC50: 0.0743 µM (active)
[4]
  AC50: 332 nM (active)
[5]
  AC50: 468 nM (active)
[6]
  AC50: 0.59 µM (active)

## CCN(CC)CCCCNc1ncc2cc(-c3cc(OC)cc(OC)c3)c(NC(=O)NC(C)(C)C)nc2n1
[1]
  AC50: 468 nM (active)
[2]
  AC50: 26.4 µM (active)
[3]
  AC50: 16.6 µM (active)
[4]
  AC50: 372 nM (active)
[5]
  AC50: 372 nM (active)
[6]
  AC50: 16.6 µM (active)
[7]
  IC50: 3.32 µM (active)
[8]; stronger effect = lower value, cell number ratio, induced over uninduced
  fold change: 0.886 (inactive) and 0.737 (inactive)
[8]; measured here: relative caspase fold change +Dox/-Dox
  fold change: 1.64 and 1.42
[8]; measured here: total cells with miR-34 induction, stronger effect = lower value
  cell count: 4880 and 4370
[8]; measured here: total cells without miR-34 induction
  cell count: 5500 and 5930
[9]
  SSMD: -4.74
  cell count: 7260
  plate-normalised HSF1 focus index: 0.703 (inactive)
[10]; MELAS cybrid survival, CellTiter-Glo 48 h, stronger effect = higher value
  z-score: -0.712 (inactive)
[10]; Rieske KO mouse fibroblast survival, CellTiter-Glo 72 h
  z-score: 0.5
[11]; at 0.000305 µM, OCI-C5x cells, with rucaparib 10 µM, 100% = cells with rucaparib alone
  viability: 117% (inactive)
[11]; at 0.000305 µM, OCI-C5x cells, without rucaparib
  viability: 103% (inactive)
[11]; at 0.000305 µM, OCI-P5x cells, with rucaparib 20 µM, 100% = cells with rucaparib alone
  viability: 96.8% (active)
[11]; at 0.000305 µM, OCI-P5x cells, without rucaparib
  viability: 89.9% (active)
[11]; at 0.00122 µM, OCI-C5x cells, with rucaparib 10 µM, 100% = cells with rucaparib alone
  viability: 105% (inactive)
[11]; at 0.00122 µM, OCI-C5x cells, without rucaparib
  viability: 104% (inactive)
[11]; at 0.00122 µM, OCI-P5x cells, with rucaparib 20 µM, 100% = cells with rucaparib alone
  viability: 105% (inactive)
[11]; at 0.00122 µM, OCI-P5x cells, without rucaparib
  viability: 98.6% (active)
[11]; at 0.00488 µM, OCI-C5x cells, with rucaparib 10 µM, 100% = cells with rucaparib alone
  viability: 118% (inactive)
[11]; at 0.00488 µM, OCI-C5x cells, without rucaparib
  viability: 110% (inactive)
[11]; at 0.00488 µM, OCI-P5x cells, with rucaparib 20 µM, 100% = cells with rucaparib alone
  viability: 104% (inactive)
[11]; at 0.00488 µM, OCI-P5x cells, without rucaparib
  viability: 101% (inactive)
[11]; at 0.0195 µM, OCI-C5x cells, with rucaparib 10 µM, 100% = cells with rucaparib alone
  viability: 118% (inactive)
[11]; at 0.0195 µM, OCI-C5x cells, without rucaparib
  viability: 108% (inactive)
[11]; at 0.0195 µM, OCI-P5x cells, with rucaparib 20 µM, 100% = cells with rucaparib alone
  viability: 109% (inactive)
[11]; at 0.0195 µM, OCI-P5x cells, without rucaparib
  viability: 108% (inactive)
[11]; at 0.0781 µM, OCI-C5x cells, with rucaparib 10 µM, 100% = cells with rucaparib alone
  viability: 120% (inactive)
[11]; at 0.0781 µM, OCI-C5x cells, without rucaparib
  viability: 113% (inactive)
[11]; at 0.0781 µM, OCI-P5x cells, with rucaparib 20 µM, 100% = cells with rucaparib alone
  viability: 113% (inactive)
[11]; at 0.0781 µM, OCI-P5x cells, without rucaparib
  viability: 104% (inactive)
[11]; at 0.313 µM, OCI-C5x cells, with rucaparib 10 µM, 100% = cells with rucaparib alone
  viability: 120% (inactive)
[11]; at 0.313 µM, OCI-C5x cells, without rucaparib
  viability: 115% (inactive)
[11]; at 0.313 µM, OCI-P5x cells, with rucaparib 20 µM, 100% = cells with rucaparib alone
  viability: 105% (inactive)
[11]; at 0.313 µM, OCI-P5x cells, without rucaparib
  viability: 101% (inactive)
[11]; at 1.25 µM, OCI-C5x cells, with rucaparib 10 µM, 100% = cells with rucaparib alone
  viability: 140% (inactive)
[11]; at 1.25 µM, OCI-C5x cells, without rucaparib
  viability: 126% (inactive)
[11]; at 1.25 µM, OCI-P5x cells, with rucaparib 20 µM, 100% = cells with rucaparib alone
  viability: 100% (inactive)
[11]; at 1.25 µM, OCI-P5x cells, without rucaparib
  viability: 105% (inactive)
[11]; at 5 µM, OCI-C5x cells, with rucaparib 10 µM, 100% = cells with rucaparib alone
  viability: 140% (inactive)
[11]; at 5 µM, OCI-C5x cells, without rucaparib
  viability: 85.3% (active)
[11]; at 5 µM, OCI-P5x cells, with rucaparib 20 µM, 100% = cells with rucaparib alone
  viability: 74.6% (active)
[11]; at 5 µM, OCI-P5x cells, without rucaparib
  viability: 68.4% (active)
